Laboratory results: PubChem BioAssay
Activity calls are given as the source filed them. Unless noted, how the calls were made is not given here.

Key:
[1] = tested on: Wnt5a (protein binding on small-molecule microarray); experiment: Wnt5a binders on small-molecule microarray, primary screen, biophysical, 635/667 nm fluorescence (AID 1142); details: 635 nm fluorescence, higher = more signal;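 further: fluorescence read at 667 nm with signal to noise per printed feature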
[2] = cell viability in Huh7 cells, primary screen, cytotoxicity control for HCV replication inhibitor project, CellTiter-Glo luminescence, basal, 48 h (AID 1143); details: Huh7 HCV replicon, higher = more signal, called active from +8 up or from −8 down;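 further: Huh7 hepatoma cells carrying a hepatitis C replication reporter with no stimulus; test concentration not given here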
[3] = P. aeruginosa biofilm formation inhibitors, primary screen, PAO1 strain, BacTiter-Glo luminescence, LB-PBS (AID 1144); details: 12 h, higher = more signal
[4] = CREB reporter modulators without forskolin, primary screen, cell-based, PC12, CRE-LacZ reporter, unstimulated (AID 1145); details: no forskolin, luminescence, 4.5 h, higher = more signal, called active from +8 up or from −8 down
[5] = CREB reporter modulators under forskolin, primary screen, cell-based, PC12, CRE-LacZ reporter, forskolin-stimulated (AID 1146); details: luminescence, 4.5 h, higher = more signal, called active from +8 up or from −8 down;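 further: PC12 cells with 6xCRE LacZ reporter stimulated by forskolin 10 µM; beta-galactosidase reporter signal reflecting CREB driven transcription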
[6] = biological target: Streptavidin (Streptomyces avidinii) (UniProt P22629); experiment: streptavidin binders on small-molecule microarray, primary screen, artefact control for SMM compound annotation, biophysical, 635/667 nm fluorescence (AID 1147); details: streptavidin binding, higher = more signal;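 further: signal reflects streptavidin binding to arrayed compounds as a control protein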
[7] = small-molecule binders of probe aInhba, primary screen, biochemical, small-molecule microarray, 635/667 nm fluorescence (AID 1148); details: higher = more signal;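 further: score merges 667nm spot fluorescence with signal-to-noise for antibody binding to printed compounds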
[8] = biological target: Torsin-1A (Homo sapiens) (UniProt O14656); experiment: torsin A binders from cell lysate, primary screen, small-molecule microarray, wild-type, 635/667 nm (AID 1149); details: COS7 hTOR1A-WT lysate, 635 nm fluorescence, higher = more signal
[9] = biological target: Torsin-1A (Homo sapiens) (UniProt O14656); experiment: small-molecule binders of mutant TOR1A in lysate, primary screen, cell lysate, small-molecule microarray, COS7 lysate, 635/667 nm fluorescence (AID 1150); details: COS7 hTOR1A mutant lysate, 635 nm fluorescence, higher = more signal;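 further: score pools 667 nm emission and signal to noise measuring lysate protein binding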
[10] = tested on: Sonic hedgehog protein (Shh); experiment: small-molecule binders of Shh protein, primary screen, biochemical, small-molecule microarray, 635/667 nm fluorescence (AID 1151); details: small-molecule microarray binding, 635 nm fluorescence; higher = more signal;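 further: Shh protein binding to compounds spotted on small-molecule microarray slides; score combines spot fluorescence intensity with signal-to-noise across triplicate slides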

Sequence of Streptavidin (Streptomyces avidinii) (P22629 whole entry, looked up): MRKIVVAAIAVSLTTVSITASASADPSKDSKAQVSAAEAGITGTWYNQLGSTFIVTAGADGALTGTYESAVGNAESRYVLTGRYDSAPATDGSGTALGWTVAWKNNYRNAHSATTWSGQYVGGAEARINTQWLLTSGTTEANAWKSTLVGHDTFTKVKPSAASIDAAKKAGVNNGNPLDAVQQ
Sequence of Torsin-1A (Homo sapiens) (O14656 whole entry, looked up): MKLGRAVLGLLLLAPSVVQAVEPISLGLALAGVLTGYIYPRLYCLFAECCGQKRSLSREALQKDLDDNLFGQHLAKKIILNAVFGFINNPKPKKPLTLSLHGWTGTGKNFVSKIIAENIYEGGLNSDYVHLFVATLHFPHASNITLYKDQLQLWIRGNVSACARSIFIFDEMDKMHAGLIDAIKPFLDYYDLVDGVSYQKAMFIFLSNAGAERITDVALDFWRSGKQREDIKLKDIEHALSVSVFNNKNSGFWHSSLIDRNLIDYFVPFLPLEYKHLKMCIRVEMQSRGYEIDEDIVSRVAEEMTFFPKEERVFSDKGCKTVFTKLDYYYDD

Row | Structure (SMILES) | composite z-score [1] | z-score [2] | z-score [3] | z-score [4] | z-score [5] | composite z-score [6] | composite z-score [7] | composite z-score [8] | composite z-score [9] | composite z-score [10]
1 | C=CCC(OC(C)=O)[C@@H]1[C@@H](N(Cc2ccc(-c3ccccc3)cc2)C(=O)Cc2ccc(F)cc2)c2cc(OCCCO)ccc2N1C(=O)c1ccc2ccccc2n1 (stereo not given in full) | -0.212 | 0.0753 (inactive) | -0.201 (inactive) | 2.31 (inactive) | -0.116 (inactive) | 0.171 | 0.151 | 0.226 | 0.0886 | 0.321
2 | CN1C(=O)C2C=CC(C(O)c3ccccn3)N(Nc3ccccc3)C2C1=O (stereo not given) | -0.0522 | 0.901 (inactive) | -0.652 (inactive) | 0.0467 (inactive) | 0.4 (inactive) | 0.324 | -0.0069 | 0.884 | -0.179 | 0.207
3 | N#Cc1ccc(NN2C(C(O)c3cccs3)C=CC3C(=O)N(c4ccccc4)C(=O)C32)cc1 (stereo not given) | 0.128 | -0.0331 (inactive) | -1.34 (inactive) | -0.329 (inactive) | -0.224 (inactive) | 0.943 | 0.109 | 0.733 | 0.812 | -0.318
4 | C=C(CCCC)/C(=C/C[C@H](OC(C)=O)c1ccc(CO)o1)c1cnc2ccccc2c1 | 0.465 | 0.665 (inactive) | -1.22 (inactive) | 0.0563 (inactive) | 1.65 (inactive) | 1.25 | 0.0278 | 0.749 | 1.08 | 1.89
5 | COC(=O)[C@@]1(Cc2ccc(OC)cc2)[C@H]2c3cc(C(=O)N4CCCC4)n(CCc4c[nH]c5cc(F)ccc45)c3C[C@H]2CN1C(=O)c1ccccc1 | 0.313 | -1.26 (inactive) | -0.0146 (inactive) | 0.773 (inactive) | 0.199 (inactive) | 2.19 | 0.636 | 0.188 | 1.25 | 0.133
6 | CC(C)NC(=O)[C@@H]1c2ccccc2C(=O)N(Cc2ccccc2Cl)[C@H]1c1ccc(CO)cc1 | -0.243 | -0.485 (inactive) | 0.471 (inactive) | 0.145 (inactive) | -0.47 (inactive) | -0.418 | -0.179 | 0.267 | 0.343 | 0.0599
7 | C=CCC(OC(C)=O)[C@@H]1[C@@H](N(Cc2cc3ccccc3o2)C(=O)c2ccc(C)cc2)c2cc(OCCCO)ccc2N1C(=O)c1ccc2ccccc2c1 (stereo not given in full) | 0.132 | 0.0491 (inactive) | -0.571 (inactive) | 3.93 (inactive) | 0.697 (inactive) | 0.0282 | -0.0963 | -0.353 | -0.0172 | 0.218
8 | O=C1N(CCS(=O)(=O)c2ccccc2)c2ccccc2C[C@@]12COC(c1ccc(OCCCO)cc1)=N2 | 0.576 | -1.46 (inactive) | 0.261 (inactive) | 0.218 (inactive) | -0.151 (inactive) | 0.906 | 0.362 | 0.784 | 0.967 | 0.534
9 | C=CCNC(=O)[C@@H]1[C@H]2C(=O)O[C@H](c3ccccc3)[C@H](c3ccccc3)N2[C@H](c2ccccc2OCCO)[C@@]12C(=O)Nc1ccc(C#CC3=CCCCC3)cc12 | 0.248 | -6.58 (inactive) | -1.43 (inactive) | -1.42 (inactive) | -1.45 (inactive) | 0.562 | 0.592 | 0.192 | 0.255 | 1.91
10 | C=CCNC(=O)[C@@H]1[C@H]2C(=O)O[C@H](c3ccccc3)[C@H](c3ccccc3)N2[C@H](c2ccc(O)cc2)[C@@]12C(=O)N(C(=O)OCCOC)c1ccccc12 | 0.0795 | -4.99 (inactive) | -0.848 (inactive) | 1.04 (inactive) | -0.0406 (inactive) | 1.56 | -0.0375 | 0.677 | 0.76 | 0.951
11 | CC=CC(O)C1C=CC2C(=O)N(c3ccccc3)C(=O)C2N1Nc1ccc(C(C)C)cc1 (stereo not given) | 0.288 | 0.0547 (inactive) | -0.302 (inactive) | 0.0501 (inactive) | 0.133 (inactive) | 1.24 | 0.143 | -0.173 | 0.55 | -0.0469
12 | O=C1C2C=CC(C(O)c3cccs3)N(Nc3ccccc3F)C2C(=O)N1c1ccccc1 (stereo not given) | 0.13 | -1.1 (inactive) | -1.51 (inactive) | -0.714 (inactive) | -0.198 (inactive) | 0.295 | -0.159 | 0.0473 | 0.605 | -0.573
13 | CS(=O)(=O)CCOC(=O)C1=CC(CCCO)=CC(c2cccs2)N(Cc2cc3c(cc2Br)OCO3)C=C1C(=O)OCCS(C)(=O)=O (stereo not given) | 0.567 | -1.26 (inactive) | 0.00546 (inactive) | -0.583 (inactive) | 0.72 (inactive) | 2.16 | 0.086 | 1.3 | 1.16 | 0.759
14 | CCCCC=C[C@@H](NC(=O)c1cccs1)c1ccccc1 | 0.0001 | -2.49 (inactive) | 0.15 (inactive) | -0.951 (inactive) | -0.548 (inactive) | 0.801 | 0.261 | 0.0798 | 0.454 | -0.216
15 | COCCCNC(=O)[C@@]1(CCC(=O)OC(C)(C)C)N=C(c2ccc(OCCCO)cc2)O[C@H]1c1ccccc1CN=[N+]=[N-] | 1.01 | -0.0523 (inactive) | 0.0993 (inactive) | -0.538 (inactive) | 0.286 (inactive) | 1.01 | 0.329 | 1.23 | 1.51 | 0.103
